Where a name gives a salt, the structure may show the parent alone.
Test system: thyroid hormone receptor (endogenous TRα and TRβ)
Parameters: species or system GH3-TRE-Luc (rat pituitary); GH3-TRE-Luc luciferase reporter, antagonist mode against 1 nM T3, loss of signal, qHTS
Conditions: read-out: Average AC50 (uM) GH3-TRE-Antag, antagonist mode, 1 nM T3, no GH3 cytotoxicity hit

| Structure (SMILES) | AC50 [µM] |
| --- | --- |
| CO/C=C(/C(=O)OC)c1ccccc1COc1cccc(C(F)(F)F)n1 [Picoxystrobin] | 0.276 |
| CCCCCCOc1ccccc1C(N)=O [Exalamide] | 30.7 |
| COc1ccc(/C=C/C(=O)Nc2ccccc2C(=O)O)cc1OC [Tranilast] | 12.3 |
| CNCc1ccc(NC(=O)c2c[nH]c3c2C(=O)CCC3)cc1 [CP-409092] | 84.3 |
| CCOC(=O)C1=NN(c2ccccc2)C(=O)C1 [Ethyl 5-oxo-1-phenyl-4,5-dihydro-1H-pyrazole-3-carboxylate] | 47.8 |
| Oc1ccc(Cc2ccccc2O)cc1 [2-(4-Hydroxybenzyl)phenol] | 63.8 |
| Cn1cnc2c(F)c(Nc3ccc(Br)cc3Cl)c(C(=O)NOCCO)cc21 [Selumetinib] | 12.5 |
| COc1ccc(CN(CCN(C)C)c2ccccn2)cc1 [Pyrilamine maleate] | 32.2 |
| C=CCOC(=O)/C=C\C(=O)OCC=C [Diprop-2-en-1-yl (2Z)-but-2-enedioate] | 79.2 |
| Cn1c(CCCC(=O)O)nc2cc(N(CCCl)CCCl)ccc21 [Bendamustine] | 28 |
| C[C@]12CC[C@H]3[C@@H](CC[C@@]45O[C@@H]4C(O)=C(C#N)C[C@]35C)[C@@H]1CC[C@@H]2O [Trilostane] | > 50 |
| COc1nc(N)nc2c1ncn2[C@@H]1O[C@H](CO)[C@@H](O)[C@@H]1O [Nelarabine] | 25.2 |
| CC(Cc1ccccc1)(NC(=O)CN)c1ccccc1 (stereo not drawn) [Remacemide hydrochloride] | 21.8 |
| C#C[C@]1(OC(C)=O)CC[C@H]2[C@@H]3CCC4=CC(=O)CC[C@@H]4[C@H]3CC[C@@]21C [Norethindrone acetate] | 10 |
| CC(C)N(C(=O)COc1nnc(C(F)(F)F)s1)c1ccc(F)cc1 [Flufenacet] | 53.2 |
| CC[C@H](C)C(=O)O[C@H]1C[C@H](O)C=C2C=C[C@H](C)[C@H](CC[C@@H](O)C[C@@H](O)CC(=O)O)[C@H]21 [Pravastatin sodium] | 18.4 |
| C[C@H]1O[C@@H](O[C@H]2[C@@H](O)C[C@H](O[C@H]3[C@@H](O)C[C@H](O[C@H]4CC[C@@]5(C)[C@H](CC[C@@H]6[C@@H]5C[C@@H](O)[C@]5(C)[C@@H](C7=CC(=O)OC7)CC[C@]65O)C4)O[C@@H]3C)O[C@@H]2C)C[C@H](O)[C@@H]1O [Digoxin] | > 50 |

| Structure (SMILES) | AC50 [µM] |
| --- | --- |
| O=C(N/N=C/c1ccccc1O)c1ccncc1 [Salinazid] | 20.5 |
| CCCC(=O)O[C@]1(C(=O)CCl)[C@@H](C)C[C@H]2[C@@H]3CCC4=CC(=O)C=C[C@]4(C)[C@@]3(F)C(=O)C[C@@]21C [Clobetasone butyrate] | 32.9 |
| O=C1CCCCCCCCCCCC(=O)OCCO1 [1,4-Dioxacycloheptadecane-5,17-dione] | 47.7 |
| CC1=C2[C@H](/C=C(\C)C(=O)O)CC[C@@H](C)[C@H]2CC1 [Valerenic acid] | 57.5 |
| COc1ccc2[nH]c([S+]([O-])Cc3ncc(C)c(OC)c3C)nc2c1 (stereo not drawn) [Omeprazole] | > 50 |
| CCC(C)c1cc(C(C)(C)C)c(O)c(C(C)(C)C)c1 (stereo not drawn) [4-(Butan-2-yl)-2,6-di-tert-butylphenol] | 23.6 |
| Cc1cccc(Oc2ccccc2)c1 [1-Methyl-3-phenoxybenzene] | 82.5 |
| N=C(N)NC(=N)NCCc1ccccc1 [Phenformin hydrochloride] | > 20 |
| O=C(CCCN1CCC(O)(c2ccc(Br)cc2)CC1)c1ccc(F)cc1 [Bromperidol] | 12.9 |
| CC1(C)[C@H](C(=O)O[C@H](C#N)c2cccc(Oc3ccccc3)c2)[C@@H]1C=C(Cl)Cl [alpha-Cypermethrin] | > 90 |
| CC(C)c1cccc(C(C)C)c1N1C(=O)c2ccc(O)cc2C1=O [5HPP-33] | 5.01 |
| CC(=O)C1(C)CC2=C(CCCC2(C)C)CC1C (stereo not drawn) [Isocyclemone E] | 87.5 |
| Cl[C@H]1[C@H](Cl)[C@@H](Cl)[C@@H](Cl)[C@H](Cl)[C@H]1Cl [Lindane] | 81.2 |
| CC[C@H](C)C(=O)O[C@H]1CCC=C2C=C[C@H](C)[C@H](CC[C@@H]3C[C@@H](O)CC(=O)O3)[C@H]21 [Mevastatin] | 30.9 |
| Nc1ccc2cc3ccccc3cc2c1 [2-Aminoanthracene] | 3.18 |
| CC(C)c1c(CN(C)C(C)Cc2ccccc2)n(C)n(-c2ccccc2)c1=O (stereo not drawn) [Famprofazone] | 13.1 |

From PMC6792352, “Limited Chemical Structural Diversity Found to Modulate Thyroid Hormone Receptor in the Tox21 Chemical Library” (Environmental Health Perspectives, 2019)
